Many of the other results were omitted from the sample, so hits are more common in it than they were.
HT1080 IDH1KD tx = HT-1080 IDH1 knockdown cell toxicity (counter line) | HT-1080 IDH1 knockdown viability, ATP luminescence, 48 h | Potency, µM (doses to about 46.1 µM), for the others: at the top dose activity, negative = toxicity, hits mostly cytotoxic | hit rate 2% among 360,000 | AID 686971;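 also: potency is read from the fitted curve at half-maximal effect; 0% = DMSO wells and -100% = cell-free medium wells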
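Viability of IDH1-knockdown HT-1080 fibrosarcoma cells was assessed by CellTiter-Glo after 48 h at 37 °C with titrated compound; concentration-effect curves were classified by fit quality and response size.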
ALOX12 inh = inhibitors of human 12S-lipoxygenase ALOX12 | P18054 | purified 12hLO, xylenol orange hydroperoxide absorbance | Potency, µM (top dose mostly 108 µM), for the others: at the highest dose activity change, negative = inhibition, actives largely listed as inhibitors | hit rate 1.1% among 580,000; also: potency is read from the fitted curve at half-maximal effect
Target sequence (P18054 whole entry, looked up): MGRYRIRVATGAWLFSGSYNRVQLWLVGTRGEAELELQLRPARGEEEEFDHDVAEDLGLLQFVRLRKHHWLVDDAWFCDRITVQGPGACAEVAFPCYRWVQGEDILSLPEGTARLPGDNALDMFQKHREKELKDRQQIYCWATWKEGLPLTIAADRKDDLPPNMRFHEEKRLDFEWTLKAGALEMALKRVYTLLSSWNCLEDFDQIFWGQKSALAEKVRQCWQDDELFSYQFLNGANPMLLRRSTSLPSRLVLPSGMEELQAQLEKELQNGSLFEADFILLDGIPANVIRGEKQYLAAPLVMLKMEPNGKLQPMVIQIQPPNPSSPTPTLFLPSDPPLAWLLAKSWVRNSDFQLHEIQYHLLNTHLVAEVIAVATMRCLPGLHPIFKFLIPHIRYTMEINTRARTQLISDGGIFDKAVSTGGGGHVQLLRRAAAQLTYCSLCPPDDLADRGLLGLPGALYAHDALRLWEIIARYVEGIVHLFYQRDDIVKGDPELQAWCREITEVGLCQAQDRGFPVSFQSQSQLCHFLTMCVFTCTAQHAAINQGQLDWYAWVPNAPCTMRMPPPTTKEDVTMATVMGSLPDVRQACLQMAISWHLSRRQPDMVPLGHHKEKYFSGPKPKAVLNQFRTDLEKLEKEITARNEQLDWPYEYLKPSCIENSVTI
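Hydroperoxide product was detected by ferrous iron/xylenol orange as the 573 to 405 nm absorbance ratio. Arachidonic acid at 40 uM (final) was turned over for 30 min at room temperature by 150 nM human 12hLO, pH 7.0 Hepes buffer, after 15 min compound preincubation.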
DT40 TDP1 no CPT = qHTS for Inhibitors of human tyrosyl-DNA phosphodiesterase 1 (TDP1): qHTS in cells in absence of CPT | DT40 Tdp1-/- hTDP1 cells, no CPT, ATP luminescence, 48 h | AID 686978, 2013 | hit rate 15% among 420,000 | Potency, µM (doses to about 46.2 µM), for inactives: at the highest dose activity change, negative = growth inhibition, actives largely listed as inhibitors; also: potency is read from the fitted curve at half-maximal effect; nearly all actives have a fitted effect of over 55% in size
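Camptothecin absent (DMSO only). Human TDP1-complemented DT40 knockout cells, 400 cells/well, 37 °C for minimum 48 hr; ATP measured via CellTiter-Glo, 30 min dark incubation, luminescence.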
HT1080NT lethal = kills 2HG-producing HT-1080-NT fibrosarcoma cells | HT-1080-NT fibrosarcoma viability, CellTiter-Glo ATP luminescence, 48 h | Potency, µM (top dose mostly 46.1 µM), for inactives: at the highest dose activity, negative = less viability, usual class: cytotoxic | hit rate 1.6% among 360,000;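 also: NT is the 2HG producing partner of a matched IDH1 knockdown line; potency is read from the fitted curve at half-maximal effect; 0% = DMSO-treated cells and -100% = media-only wells without cells; nearly all actives have a fitted effect of over 55% in size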
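A 48-hour cytotoxicity screen used HT-1080-NT cells plated 2 hours before compound delivery. ATP-based CellTiter-Glo luminescence measured viability, normalized to DMSO and no-cell controls.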
DT40 TDP1 CPT = DT40-hTDP1 cell growth loss with CPT; hit rate 12% among 420,000; Potency, µM (series often up to 46.2 µM), inactives show at the highest dose activity change, negative = growth inhibition, actives largely listed as inhibitors; AID 686979; chicken DT40 Tdp1-/-;hTDP1 cells + 20 nM CPT, ATP luminescence, 48 h; also: potency is read from the fitted curve at half-maximal effect; nearly all actives have a fitted effect of over 55% in size
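Chicken DT40 Tdp1-/- cells stably complemented with human TDP1 were seeded at 400 cells/well in medium containing 20 nM camptothecin, exposed to pin-transferred compounds, and grown at 37 °C for at least 48 hr. Viability was read as ATP luminescence.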
IL1B secr inh = blocks inflammasome-driven IL-1 beta release. THP-1 LPS/ATP IL-1B secretion, AlphaLISA, 16 h; stronger effect = lower value. activity change, % at 57.5 µM. hit rate 4.7% among 360,000. AID 743279; in the data active = activity change below about -50%; inconclusive = mostly about -30% to -49%
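Secreted IL-1B measured by AlphaLISA bead assay after 16 h compound exposure of THP-1 cells; compounds (final up to 57.5 uM) added 1 h before LPS (250 ng/mL) and ATP (1.25 mM) stimulation; lower signal means less secretion.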
The depositor's hits bear a star; i = inactive; u = inconclusive; x = no result shown; [ ] = another dose, or the depositor's remark. Unless noted, calls follow the shape of the dose curve; as a rule, active = well fitted curve in the direction sought with a large enough effect; inconclusive = small, poorly fitted or top-dose-only effect, or another doubt; inactive = no such curve, though single readings can be large; an effect the other way counts as inactive or inconclusive. Unless noted, % is scaled to controls: 0 for no effect and ±100 for the full control effect.

SMILES	HT1080 IDH1KD tx	ALOX12 inh	DT40 TDP1 no CPT	HT1080NT lethal	DT40 TDP1 CPT	IL1B secr inh
Cc1cccc(Cn2c(CNS(=O)(=O)c3ccc(Cl)s3)nc3cccnc32)c1	x	-11.7%	u	x	u	x
CN(C)C(=O)c1cccnc1CCC1COc2ccccc2O1 (stereo not drawn)	x	74.2%	x	x	x	x
CN1CCN(S(=O)(=O)c2cccc(C(=O)N(Cc3ccccc3)c3ccccc3)c2)CC1	0.9%	202.0%	u	0.9%	u	4.0
C=CCSC1=N/C(=C\C=C\c2ccco2)C(=O)S1	5.1%	u	18.4µM*	-1.2%	23.1µM*	-9.4
COc1ccccc1NC(=S)N(CCN(C)C)C(C)c1ccncc1 (stereo not drawn)	6.9%	0.7%	-1.5%	u	-8.5%	-0.4
COCCN1C(=O)CCC2(C(=O)Nc3cc(OC)cc(OC)c3)CCCC=C12 (stereo not drawn)	x	61.6%	x	x	x	x
N#Cc1cc([N+](=O)[O-])ccc1NC(=O)COC(=O)CC12CC3CC(CC(Br)(C3)C1)C2	x	-1.9%	x	x	x	x
O=C(C1CN(C(=O)c2nn(-c3ccccc3)c(=O)c3ccccc23)c2ccccc2O1)N1CCOCC1 (stereo not drawn)	x	-9.6%	x	x	x	x
COc1cc(CN2CCC(C(=O)NC(c3ccc(F)cc3)c3ncccc3C)CC2)cc(OC)c1 (stereo not drawn)	-25.2%	-14.6%	u	-17.8%	23.1µM*	-21.5
COc1ccc(C2Cn3nnc(C(=O)N4CCN(C(=O)c5ccccc5C)CC4)c3CO2)cc1 (stereo not drawn)	x	16.2%	x	x	x	x
COc1ccc(CNC(=O)c2cnn(-c3ccc(C)cc3)c2-n2cccc2)cc1OC	x	-16.3%	16.4µM*	x	u	x
Cn1c(SCc2cccc(C#N)c2)nc2ccccc2c1=O	u	10.4%	u	u	u	-50.4*
COc1cccc(CNC(=O)c2ccc(Cn3c(SCc4ccccc4)nc4cccnc43)cc2)c1	x	-8.6%	u	x	8.2µM*	x
CCC(C)NC(=O)C(NC(=O)c1ccc(OC)cc1)C1CCN(C(=O)c2cccc(OC)c2)CC1 (stereo not drawn)	x	2.1%	x	x	x	x
COC(=O)c1sc(C(=O)OC)c(C(=O)OC)c1C(=O)OC	8.4%	-9.1%	-1.4%	-1.5%	-18.4%	20.7
COc1ccc(NC(=O)COc2ccccc2)cc1NC(=O)c1ccco1	-7.8%	0.0%	u	-15.8%	u	-11.2
CC1CN(C(=O)c2cccc(COc3ccc(Br)cc3)c2)CC(C)O1 (stereo not drawn)	-1.4%	19.1%	13µM*	-9.5%	20.6µM*	-14.7
CNC(=O)N1C[C@@H](CN(C)C)[C@H](NC(=O)CC2CCCC2)C1	x	63.7%	x	x	x	x
CCCN1C2CCCC1CC(NC(=S)Nc1ccc(OC)cc1)C2 (stereo not drawn)	4.2%	-13.2%	29.1µM*	-2.4%	u	-16.4
CCOC(=O)c1cccc(NC(=O)c2cnn(-c3ccccc3)c2-n2cccc2)c1	x	-8.2%	20.6µM*	x	25.9µM*	x
O=C(Cc1cccc(F)c1)NCc1nnc2c(-c3nc(C4CC4)no3)cccn12	x	47.3%	x	x	x	x
C=C1C(=O)OC2C=C(CO)CCC=C(CO)CC(OC(=O)C(C)C)C12 (stereo not drawn)	13µM*	7.4%	2.91µM*	-0.5%	2.91µM*	-100.9*
N/C(=N/O)c1ccccc1N1CCC(Cc2ccccc2)CC1	-11.5%	2.9%	14.6µM*	-11.0%	u	34.6
COc1ccc(OC)c(NC(=O)C2CCCN(S(=O)(=O)c3cccc4nonc34)C2)c1 (stereo not drawn)	-8.0%	3.5%	-23.5%	6.2%	-9.4%	43.7
O=C1c2ccccc2CC[C@H]1CNCCc1ccc(O)cc1	x	3.0%	13.3µM*	x	13.3µM*	x
SMILES	HT1080 IDH1KD tx	ALOX12 inh	DT40 TDP1 no CPT	HT1080NT lethal	DT40 TDP1 CPT	IL1B secr inh
Cc1ccc(C(=O)N/C(=C\c2ccc(Cl)cc2)C(=O)NC2CCCCC2)cc1	x	0.0%	18.4µM*	x	u	x
CC(Nc1nc(-c2ccc(F)cc2)cs1)c1nc2cc(Cl)c(Cl)cc2n1CCOCCO (stereo not drawn)	-23.1%	0.4%	20.6µM*	u	23.1µM*	0.0
Cc1cccc(NC(=O)CSc2nc3ccc(NC(=O)c4ccccc4)cc3s2)c1	x	-3.0%	6.51µM*	x	8.2µM*	x
O=C(CC(CC(=O)c1ccccc1)c1cccs1)c1ccccc1	x	14.6%	x	x	x	x
CN(C)CCC(=O)N1Cc2ccccc2CC2(CCCCN2Cc2cccnc2)C1 (stereo not drawn)	x	6.0%[6.33 µM]	x	x	x	x
CCc1cc(=O)oc2cc(C)cc(OC(C)C(=O)NC3CCN(Cc4ccccc4)CC3)c12 (stereo not drawn)	-5.6%	5.7%	u	-15.6%	u	-62.8*
O=Cc1cc(N=Nc2ccccc2Cl)ccc1O	u	u	4.11µM*	u	20.6µM*	143.1
CCC(C)NC(=O)Nc1ccc(-c2noc(-c3ccco3)n2)cc1 (stereo not drawn)	x	6.1%	x	x	x	x
CC(C)NC(=O)CSc1nc(-c2ccccc2)[nH]c1S(=O)(=O)c1ccccc1	x	12.8%	x	x	x	x
Nc1nc2ccc(Br)cc2o1	3.3%	2.8%	-2.3%	0.0%	5.0%	-4.8
CC(C)CCNC(=O)c1onc(CSc2ccccc2)c1C(=O)NCCC(C)C	-8.6%	4.4%	u	-1.7%	23.1µM*	-2.1
O=C(Nc1ccccc1Cl)c1ccccc1-c1ccccc1	x	7.2%	x	x	x	x
CC(=O)NC(C(=O)NCc1ccc(C)cc1)C1CCCC1 (stereo not drawn)	x	-0.1%	x	x	x	x
COc1ccc(NC(=O)CN2CCc3cc(OC)c(OC)cc3C2c2ccccc2)cc1 (stereo not drawn)	x	13.8%	x	x	x	x
